HP1b chromo inh – blocks HP1-beta chromodomain binding to methylated histone tails. 390,000 compounds, 0.56% hits. AlphaScreen HP1-beta / biotin-H3K9me3 peptide binding. Potency, µM (titrated, usually from 114 µM), for the others: at the highest dose activity change, negative = inhibition, most hits filed as inhibitors. AID 540317; also: nearly all actives have a fitted effect of over 70% in size
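Compound inhibition of the preformed complex between 50 nM HP1-beta and 50 nM biotinylated H3K9me3 peptide was read by AlphaScreen. Buffer was PBS pH 7.4 with 0.01% Tween-20. Incubations ran 30 min at room temperature, with 10 ug/mL donor/acceptor beads.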
L3MBTL1 block – L3MBTL1 (human) inhibition. AlphaScreen L3MBTL1–H3K9me1 peptide binding. Potency, µM (doses to about 57.1 µM), for inactives: at the top dose activity, negative = inhibition, hits mostly inhibitors. 230,000 compounds, 0.66% hits. AID 485360; also: % is scaled to controls: 0 for no effect and ±100 for the full control effect; nearly all actives have a fitted effect of over 60% in size
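L3MBTL1 (50 nM) pre-complexed 30 min with biotinylated H3(1-15)K9me1 peptide (75 nM), then compounds added for 30 min at room temperature; AlphaScreen streptavidin donor/nickel chelate acceptor beads (10 ug/mL final) read after 30 min dark incubation.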
BAZ2B block – inhibitors of human BAZ2B bromodomain | Q9UIF8 | AlphaScreen BAZ2B-H3K14Ac peptide displacement | Potency, µM (doses to about 114 µM), for the others: at the top dose activity change, negative = inhibition, usual class: inhibitors | 360,000 compounds, 4.4% hits; also: % is scaled to controls: 0 for no effect and ±100 for the full control effect; nearly all actives have a fitted effect of over 60% in size
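Multi-concentration screen (max 110 uM) measuring displacement of acetylated histone H3 peptide from BAZ2B by AlphaScreen, using 50 nM protein, 50 nM peptide and 10 ug/mL streptavidin donor plus Ni-chelate acceptor beads.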
JMJD2A Tudor – blocks the human JMJD2A Tudor domain. O75164. AlphaScreen JMJD2A-Tudor / H3K4me3 peptide binding. Potency, µM (titrated, usually from 114 µM), without a hit: at the top dose activity change, negative = inhibition, most hits filed as inhibitors. 390,000 compounds, 4.4% hits. AID 504339; also: % is scaled to controls: 0 for no effect and ±100 for the full control effect; nearly all actives have a fitted effect of over 50% in size
Target sequence (O75164 whole entry, looked up, the tested form may be a part): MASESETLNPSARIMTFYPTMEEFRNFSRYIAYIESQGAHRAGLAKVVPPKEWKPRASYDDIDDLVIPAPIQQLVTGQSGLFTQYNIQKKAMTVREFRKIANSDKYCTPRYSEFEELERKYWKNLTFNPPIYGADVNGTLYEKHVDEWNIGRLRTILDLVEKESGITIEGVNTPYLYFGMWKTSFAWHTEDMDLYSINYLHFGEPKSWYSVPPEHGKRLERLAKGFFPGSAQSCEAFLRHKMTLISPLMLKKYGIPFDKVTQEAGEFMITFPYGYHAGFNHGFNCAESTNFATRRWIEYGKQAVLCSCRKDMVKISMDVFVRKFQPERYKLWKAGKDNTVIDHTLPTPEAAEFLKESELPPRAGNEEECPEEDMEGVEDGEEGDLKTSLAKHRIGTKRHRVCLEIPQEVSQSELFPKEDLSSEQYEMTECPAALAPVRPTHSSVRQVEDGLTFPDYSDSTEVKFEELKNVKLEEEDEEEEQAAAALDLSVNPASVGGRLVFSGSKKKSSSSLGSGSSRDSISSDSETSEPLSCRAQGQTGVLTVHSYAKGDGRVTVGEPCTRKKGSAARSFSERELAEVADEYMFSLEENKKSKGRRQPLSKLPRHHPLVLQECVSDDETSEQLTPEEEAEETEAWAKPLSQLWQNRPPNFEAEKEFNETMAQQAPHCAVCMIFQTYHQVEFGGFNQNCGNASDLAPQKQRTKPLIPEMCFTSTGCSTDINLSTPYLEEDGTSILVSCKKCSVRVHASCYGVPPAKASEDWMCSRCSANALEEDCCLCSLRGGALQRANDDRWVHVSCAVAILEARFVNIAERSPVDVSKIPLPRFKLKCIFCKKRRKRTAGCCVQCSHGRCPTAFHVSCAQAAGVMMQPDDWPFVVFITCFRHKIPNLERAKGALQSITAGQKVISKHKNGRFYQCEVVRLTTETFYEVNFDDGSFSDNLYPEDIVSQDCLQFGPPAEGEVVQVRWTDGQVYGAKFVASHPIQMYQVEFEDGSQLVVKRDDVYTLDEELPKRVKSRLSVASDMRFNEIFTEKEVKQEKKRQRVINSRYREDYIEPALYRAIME
Sfp inh – Sfp phosphopantetheinyl transferase inhibition | Q9F4F7 | Biochemical Sfp PPTase activity, qHTS | Potency, µM, for the others: largest response in the series, negative = inhibition, most hits filed as inhibitors | 310,000 compounds, 3.5% hits;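 also: the enzyme is Sfp with the accession as filed and its product quenches rhodamine fluorescence; 0% = enzyme reaction without inhibitor and -100% = no enzyme wells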
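Fluorescence-quenching assay with 15 nM Sfp, 5 uM rhodamine-CoA and 12.5 uM BHQ-2-labelled ybbR peptide in pH 7.6 Hepes/MgCl2 buffer. Enzyme was pre-incubated with compound for 15 min at room temperature. Rate was taken from the 30-min fluorescence change (525/598 nm).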
G9a block – inhibitors of human histone lysine methyltransferase G9a. Potency, µM (highest dose often 102 µM), without a hit: top-dose activity, negative = inhibition, hits mostly inhibitors. Q96KQ7. AID 504332. G9a H3K9 monomethylation, AlphaScreen, 2 h. 350,000 compounds, 8.8% hits; also: % is scaled to controls: 0 for no effect and ±100 for the full control effect; nearly all actives have a fitted effect of over 75% in size
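Signal arises when biotinylated H3K9 peptide, once monomethylated, bridges streptavidin donor and antibody-captured acceptor beads. Enzyme at 20 nM was preincubated 15 min with test compounds; peptide 500 nM and SAM 20 uM then reacted for 2 h.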
* hit, by the source's call; [ ] = remark or other dose. In the library only some 12% were active in any assay of this set; here they are far more common. Calls follow the shape of the dose curve; as a rule, active = well fitted curve in the direction sought with a large enough effect; inconclusive = small, poorly fitted or top-dose-only effect, or another doubt; inactive = no such curve, though single readings can be large; an effect the other way counts as inactive or inconclusive. Potency is read from the fitted curve at half-maximal effect.

Results for CC(C)(C)c1cc(C(=S)N2CCCC2)cc(C(C)(C)C)c1O ?
HP1b chromo inh: -21.6%; L3MBTL1 block: -2.5%; BAZ2B block: inconclusive; JMJD2A Tudor: inconclusive; Sfp inh: 39.8µM*

How did CCC(C)(C)n1nnnc1C(c1cc2cc(OC)c(OC)cc2[nH]c1=O)N1CCc2ccccc21 (centres undefined) do in these assays?
HP1b chromo inh: -6.3%; L3MBTL1 block: 45.9%; BAZ2B block: -15.0%; JMJD2A Tudor: inconclusive; Sfp inh: -1.6%; G9a block: 44.7µM*

How did O=C(CSc1nnc(C2CC2)n1Cc1ccccc1)c1cc2ccccc2o1 do in these assays?
HP1b chromo inh: 13.9%; L3MBTL1 block: -3.6%; BAZ2B block: -34.7%; JMJD2A Tudor: 56.2µM*; Sfp inh: -12.6%; G9a block: 44.7µM*

Results for S=c1[nH]ncn1/N=C/c1ccc(N2CCOCC2)cc1 ?
HP1b chromo inh: 34.7%; BAZ2B block: -1.9%; JMJD2A Tudor: 2.82µM*; Sfp inh: inconclusive; G9a block: 1.78µM*

What do the screens show for `Cn1nnnc1NCc1ccc(Cl)cc1`?
HP1b chromo inh: 34.0%; BAZ2B block: -16.6%; JMJD2A Tudor: -7.5%; Sfp inh: 21.5%; G9a block: 19.4%[59 µM]

Results for COc1ccc(-n2ncc(C(=O)N3CCN(Cc4ccccc4)CC3)c2C2CCN(C(=O)OC(C)(C)C)CC2)cc1 ?
HP1b chromo inh: -2.9%; BAZ2B block: -0.1%[57.1 µM]; JMJD2A Tudor: -18.8%; G9a block: inconclusive

Results for O=C(Oc1cccc2c(O)cccc12)c1ccccc1Cl ?
HP1b chromo inh: -16.2%; JMJD2A Tudor: -24.0%

What do the screens show for `Cn1cccc1/C=N/NC(N)=S`?
HP1b chromo inh: 20.8%; L3MBTL1 block: -10.6%; BAZ2B block: inconclusive; JMJD2A Tudor: -16.6%; Sfp inh: 56.2µM*; G9a block: inconclusive

Results for CC1CCc2nn(CC(=O)Nc3ccc(F)cc3F)cc2C1 (centres undefined) ?
HP1b chromo inh: 50.3%; L3MBTL1 block: -2.9%; BAZ2B block: 9.9%; JMJD2A Tudor: -12.0%; Sfp inh: 13.8%; G9a block: -11.7%[59 µM]

What do the screens show for `Cn1c(=O)c2c(ncn2CC(=O)N/N=C/C=C/c2ccco2)n(C)c1=O`?
HP1b chromo inh: 2.5%; L3MBTL1 block: -4.8%; BAZ2B block: -10.4%; JMJD2A Tudor: -17.4%; Sfp inh: 14.1µM*

Results for COc1ccccc1/C=C/C(=C1/C(=O)N(c2ccccc2)N=C1C)c1ccc(C)cc1 ?
HP1b chromo inh: 2.51µM*; L3MBTL1 block: -10.0%; BAZ2B block: 2.82µM*; JMJD2A Tudor: 2.82µM*; Sfp inh: 6.4%; G9a block: inconclusive

Results for NS(=O)(=O)c1ccc(-c2ccc(C=C3C(=O)c4ccccc4C3=O)o2)cc1 ?
HP1b chromo inh: 51.8%; L3MBTL1 block: 1.8%; BAZ2B block: -1.4%; JMJD2A Tudor: -4.3%; Sfp inh: 18.3%; G9a block: 17.8%

How did COc1ccc2c(CNC3CCCCCC3)c(C(=O)O)n(Cc3ccc(C)cc3)c2c1 do in these assays?
HP1b chromo inh: 18.4%; BAZ2B block: inconclusive; JMJD2A Tudor: -31.9%; G9a block: inconclusive

What do the screens show for `Cc1ccc(C(c2nnnn2CC2CCCO2)N2CCN(C(=O)c3ccco3)CC2)cc1` (centres undefined)?
HP1b chromo inh: 40.5%; L3MBTL1 block: -3.1%; BAZ2B block: -35.1%; JMJD2A Tudor: -3.8%; Sfp inh: 10.0%; G9a block: 75.7%[59 µM]

How did COc1cc2ncc(C(=O)c3ccc(C)cc3)c(N3CCCCC3)c2cc1OC do in these assays?
HP1b chromo inh: -11.1%; BAZ2B block: inconclusive; JMJD2A Tudor: 56.2µM*; G9a block: 8.91µM*

How did c1ccc(CSc2ncccn2)cc1 do in these assays?
HP1b chromo inh: 18.7%; L3MBTL1 block: 7.7%; BAZ2B block: 10.2%; JMJD2A Tudor: 8.8%; Sfp inh: -17.7%; G9a block: 25.1µM*

How did CCOc1ccc(C2CC(c3ccccc3C)n3nc(N)nc3N2)cc1 (centres undefined) do in these assays?
HP1b chromo inh: -9.0%; L3MBTL1 block: 36.2%; BAZ2B block: -12.4%; JMJD2A Tudor: 20µM*; Sfp inh: 15.5%; G9a block: inconclusive

How did CCNc1nc(NCC)nc(NC(N)=S)n1 do in these assays?
HP1b chromo inh: 16.1%; L3MBTL1 block: -8.7%; BAZ2B block: -4.7%; JMJD2A Tudor: -7.7%; Sfp inh: -7.3%; G9a block: 25.1µM*

How did COc1ccccc1CNC(=O)c1ccc2c(c1)N(Cc1cccc(C)c1)C(=O)c1ccccc1S2(=O)=O do in these assays?
HP1b chromo inh: 11.6%; BAZ2B block: -9.5%; JMJD2A Tudor: -22.2%; G9a block: -10.1%[59 µM]

What do the screens show for `CCn1c2ccccc2c2cc(NC(=O)c3ccccc3[N+](=O)[O-])ccc21`?
HP1b chromo inh: 2.9%; L3MBTL1 block: -6.7%; BAZ2B block: -37.6%; JMJD2A Tudor: -34.9%; Sfp inh: 14.5%; G9a block: 7.94µM*

How did O=[N+]([O-])/C(C(Cl)=C(Cl)Cl)=C(/Sc1ccccc1)N1CCCCC1 do in these assays?
HP1b chromo inh: -35.7%; L3MBTL1 block: -15.4%; BAZ2B block: 35.5µM*; JMJD2A Tudor: inconclusive; Sfp inh: -3.7%

What do the screens show for `CC1(C)CC(=O)C(C(=O)/C=C/c2ccco2)C(=O)C1`?
HP1b chromo inh: inconclusive; L3MBTL1 block: -96.5%; BAZ2B block: inconclusive; JMJD2A Tudor: inconclusive; Sfp inh: 4.5%; G9a block: 22.8%[12.7 µM]

Results for COC(=O)c1c(C)oc2ccc(N(C(=O)c3ccncc3)S(=O)(=O)c3ccc(C)cc3)cc12 ?
HP1b chromo inh: 13.1%; BAZ2B block: -29.2%; JMJD2A Tudor: -16.8%; Sfp inh: 4.0%; G9a block: 21.6%[2.33 µM]

What do the screens show for `O=C(c1cc2nc(-c3ccco3)cc(C(F)(F)F)n2n1)N1CCN(c2ccccn2)CC1`?
HP1b chromo inh: 31.2%; L3MBTL1 block: -3.5%; BAZ2B block: 4.8%; JMJD2A Tudor: -3.4%; Sfp inh: -13.8%; G9a block: inconclusive

Results for O=C(Nc1ccccc1C(=O)O)C1=NN=CC1 ?
HP1b chromo inh: inconclusive; BAZ2B block: -8.8%; JMJD2A Tudor: -30.1%; Sfp inh: -7.1%; G9a block: 50.1µM*

Results for Cc1ccccc1-n1c(=O)cc(N2CCCCCC2)[nH]c1=O ?
HP1b chromo inh: 25.1%; L3MBTL1 block: inconclusive; BAZ2B block: -4.5%; JMJD2A Tudor: -11.7%; Sfp inh: 4.9%; G9a block: -12.8%[59 µM]

Screening results from PubChem.
